Measured values published in PubChem BioAssay (NCATS).
Inconclusive results are not listed. A number with no mark means an inactive call. Calls of active or inactive are those of the source. Unless noted, calls come from the whole dose curve; as a rule, active = well fitted curve in the direction sought with a large enough effect; inconclusive = small, poorly fitted or top-dose-only effect, or another doubt; inactive = no such curve, though single readings can be large; an effect the other way counts as inactive or inconclusive.

Tests used:
[1] = molecular target: ATP-dependent 6-phosphofructokinase (Trypanosoma brucei brucei) (UniProt O15648); test: qHTS Assay to Find Inhibitors of T. brucei phosphofructokinase: hit validation (AID 492961);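 note: luminescence reports ADP formed as PFK phosphorylates fructose-6-phosphate with ATP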
In short: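 Measures ADP output of PFK (1.25 nM) at 0.1 mM ATP, 0.5 mM F6P, pH 8.0 TEA buffer with 5 mM MgCl2. No-enzyme wells define full inhibition; uninhibited enzyme wells define zero.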

[2] = molecular target: Ubiquitin carboxyl-terminal hydrolase 1 (Homo sapiens) (UniProt O94782); test: Inhibitors of USP1/UAF1: Pilot qHTS (AID 504865);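 note: rhodamine fluorescence freed from ubiquitin-rhodamine substrate followed over time; top concentration of the series differs between compounds; nearly all actives have a fitted effect of over 35% in size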
In short: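 In 50mM HEPES pH 7.8 containing 0.5mM EDTA, 1mM TCEP, 0.1 mg/ml BSA and 0.01% Tween-20, 1nM USP1/UAF1 is exposed to compound for 15 min, then Ub-Rho (150nM final) is added and fluorescence is read over time.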

[3] = molecular target: Luciferin 4-monooxygenase (Photinus pyralis) (UniProt P08659); test: Biochemical firefly luciferase enzyme assay for NPC (AID 624030);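 note: purified P. pyralis luciferase at 10 nM with luciferin and ATP substrate; nearly all actives have a fitted effect of over 70% in size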
In short: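 Direct inhibition of firefly luciferase enzyme (10 nM final, 50 mM Tris Acetate) assessed by luminescence within 5 minutes. Percent activity scaled between DMSO and PTC124 positive control, with concentration-effect curves classified by fit quality and response.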

[4] = S16 Schwann cell PMP22 intronic element firefly luciferase assay (AID 624032); note: potency is the fitted concentration of half-maximal effect; nearly all actives have a fitted effect of over 30% in size
In short: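 Luciferase reporter of PMP22 intronic-element expression in stably transfected S16 rat Schwann cells, read by ONE-Glo luminescence after 24 h compound exposure at 37 C. Activity scaled between DMSO (0%) and positive-control PTC124; concentration-effect curves quality-classified.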

[5] = S16 Schwann cell PMP22 intronic element beta-lactamase assay (AID 624044; calls by dose curve; note: potency is the fitted concentration of half-maximal effect; nearly all actives have a fitted effect of over 15% in size)
In short: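 Rat S16 Schwann cells with beta-Lac driven by a PMP22 intronic element, compound-treated 24 h at 37 °C. LiveBLAzer FRET B/G read: 460 nm normalized to potassium clavulanate vs DMSO; 535 nm FRET as viability; concentration-effect curves classified.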

Furin (Homo sapiens) = Furin (Homo sapiens) (UniProt P09958); test: Furin counterscreen qHTS for Zika virus inhibitors (AID 1347149);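 note: purified recombinant full-length human furin enzyme at 5 nM; fluorescence gain from furin cutting a BOC-RVRR-AMC peptide substrate over 15 min; top concentration of the series differs between compounds; nearly all actives have a fitted effect of over 70% in size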
In short: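 Fluorogenic cleavage of BOC-RVRR-AMC (2 microM final, Km ~15 µM) was monitored (ex 340, em 450 nm) at 37C after 15 min RT preincubation of 5 nM furin with compounds in HEPES pH 7.0 buffer with CaCl2 and Triton X-100. Percent inhibition was fitted to a 4-parameter Hill curve.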

[6] = test system: Zika virus NS2B-NS3 protease (unlinked); test: Optimization of GU AMC qHTS for Zika virus inhibitors: Unlinked NS2B-NS3 protease assay (AID 1347151); note: nearly all actives have a fitted effect of over 80% in size
In short: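 Unlinked protease (25 nM final); buffer 10 mM Tris-HCl pH 8.0 + 0.01% Tween 20; AMC substrate; 15 min RT, dark; Δfluorescence normalized to no-inhibitor/no-enzyme controls; 4-parameter Hill fit.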

[7] = Vero cells viability qHTS for Zika virus inhibitors (AID 1347167)
In short: (§1)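 Compounds were tested in concentration series on cells grown in DMEM containing 4% FBS. After 24 to 48 hours, cellular ATP was measured by luminescence with CellTiter Glo.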

[8] = HepG2 cells viability qHTS for Zika virus inhibitors (AID 1347168); note: potency is the fitted concentration of half-maximal effect
In short: as §1

[9] = Tertiary RLuc qRT-PCR qHTS assay for Zika virus inhibitors (AID 1347169); note: potency is the fitted concentration of half-maximal effect; nearly all actives have a fitted effect of over 55% in size
In short: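 Vero, 1,000 cells/well, o/n 37 C; cpd pinned in DMSO; ZIKV-RLuc Cambodian, MOI 1-2, 48-72 h 37 C; live-cell RLuc substrate, lum read at 1-1.5 h.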

[10] = qHTS profiling for inhibitors of Plasmodium falciparum proliferation (AID 504749); note: potency is the fitted concentration of half-maximal effect; nearly all actives have a fitted effect of over 60% in size; conditions: P. falciparum in erythrocytes, SYBR Green DNA, 72 h
In short: (§2)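 Three-day growth assay of blood-stage parasites in erythrocytes (0.3% parasitemia, 2.5% hematocrit) at 37 C, 5% CO2, quantified by SYBR Green DNA staining after overnight detergent lysis.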

3D7 = test: as above; conditions: P. falciparum in erythrocytes, SYBR Green DNA, 72 h; series mostly up to 28.7 µM
In short: as §2

7G8 = test: as above; conditions: P. falciparum in erythrocytes, SYBR Green DNA, 72 h; series mostly up to 28.7 µM
In short: as §2

AA1029 = test: as above; conditions: P. falciparum in erythrocytes, SYBR Green DNA, 72 h; series mostly up to 28.7 µM
In short: as §2

AS120 = test: as above; conditions: P. falciparum in erythrocytes, SYBR Green DNA, 72 h; series mostly up to 28.7 µM
In short: as §2

ATS189 = test: as above; conditions: P. falciparum in erythrocytes, SYBR Green DNA, 72 h; series mostly up to 28.7 µM
In short: as §2

ATS95 = test: as above; conditions: P. falciparum in erythrocytes, SYBR Green DNA, 72 h; series mostly up to 28.7 µM
In short: as §2

C2A = test: as above; conditions: P. falciparum in erythrocytes, SYBR Green DNA, 72 h; series mostly up to 28.7 µM
In short: as §2

CP185 = test: as above; conditions: P. falciparum in erythrocytes, SYBR Green DNA, 72 h; series mostly up to 28.7 µM
In short: as §2

CP191 = test: as above; conditions: P. falciparum in erythrocytes, SYBR Green DNA, 72 h; series mostly up to 28.7 µM
In short: as §2

CP192 = test: as above; conditions: P. falciparum in erythrocytes, SYBR Green DNA, 72 h; series mostly up to 28.7 µM
In short: as §2

CP194 = test: as above; conditions: P. falciparum in erythrocytes, SYBR Green DNA, 72 h; series mostly up to 28.7 µM
In short: as §2

CP201 = test: as above; conditions: P. falciparum in erythrocytes, SYBR Green DNA, 72 h; series mostly up to 28.7 µM
In short: as §2

CP203 = test: as above; conditions: P. falciparum in erythrocytes, SYBR Green DNA, 72 h; series mostly up to 28.7 µM
In short: as §2

CP211 = test: as above; conditions: P. falciparum in erythrocytes, SYBR Green DNA, 72 h; series mostly up to 28.7 µM
In short: as §2

CP215 = test: as above; conditions: P. falciparum in erythrocytes, SYBR Green DNA, 72 h; series mostly up to 28.7 µM
In short: as §2

CP217 = test: as above; conditions: P. falciparum in erythrocytes, SYBR Green DNA, 72 h; series mostly up to 28.7 µM
In short: as §2

CP237 = test: as above; conditions: P. falciparum in erythrocytes, SYBR Green DNA, 72 h; series mostly up to 28.7 µM
In short: as §2

CP238 = test: as above; conditions: P. falciparum in erythrocytes, SYBR Green DNA, 72 h; series mostly up to 28.7 µM
In short: as §2

CP247 = test: as above; conditions: P. falciparum in erythrocytes, SYBR Green DNA, 72 h; series mostly up to 28.7 µM
In short: as §2

CP250 = test: as above; conditions: P. falciparum in erythrocytes, SYBR Green DNA, 72 h; series mostly up to 28.7 µM
In short: as §2

CP252 = test: as above; conditions: P. falciparum in erythrocytes, SYBR Green DNA, 72 h; series mostly up to 28.7 µM
In short: as §2

CP256 = test: as above; conditions: P. falciparum in erythrocytes, SYBR Green DNA, 72 h; series mostly up to 28.7 µM
In short: as §2

Chain of Ubiquitin carboxyl-terminal hydrolase 1 (Homo sapiens) (O94782 whole entry, looked up): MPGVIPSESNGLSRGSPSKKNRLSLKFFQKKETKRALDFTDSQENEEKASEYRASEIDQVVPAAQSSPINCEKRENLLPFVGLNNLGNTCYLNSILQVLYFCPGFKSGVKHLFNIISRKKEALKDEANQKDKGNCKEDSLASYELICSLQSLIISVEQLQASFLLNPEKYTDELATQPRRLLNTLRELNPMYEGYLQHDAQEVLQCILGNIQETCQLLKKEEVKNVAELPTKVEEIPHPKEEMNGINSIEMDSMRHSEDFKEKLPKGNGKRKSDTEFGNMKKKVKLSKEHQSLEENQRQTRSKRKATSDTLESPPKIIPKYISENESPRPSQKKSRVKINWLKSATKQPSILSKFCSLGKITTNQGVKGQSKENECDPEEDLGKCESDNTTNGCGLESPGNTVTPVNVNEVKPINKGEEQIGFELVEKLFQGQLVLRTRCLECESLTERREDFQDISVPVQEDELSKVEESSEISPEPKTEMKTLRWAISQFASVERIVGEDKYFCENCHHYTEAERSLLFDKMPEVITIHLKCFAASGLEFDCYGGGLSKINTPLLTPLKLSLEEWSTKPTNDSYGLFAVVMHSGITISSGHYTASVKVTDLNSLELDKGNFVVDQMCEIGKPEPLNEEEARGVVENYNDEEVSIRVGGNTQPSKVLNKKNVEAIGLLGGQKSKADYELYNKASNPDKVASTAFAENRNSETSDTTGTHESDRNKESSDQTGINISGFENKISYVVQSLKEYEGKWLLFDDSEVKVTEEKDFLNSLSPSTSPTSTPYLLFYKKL
Chain of ATP-dependent 6-phosphofructokinase (Trypanosoma brucei brucei) (O15648 whole entry, looked up): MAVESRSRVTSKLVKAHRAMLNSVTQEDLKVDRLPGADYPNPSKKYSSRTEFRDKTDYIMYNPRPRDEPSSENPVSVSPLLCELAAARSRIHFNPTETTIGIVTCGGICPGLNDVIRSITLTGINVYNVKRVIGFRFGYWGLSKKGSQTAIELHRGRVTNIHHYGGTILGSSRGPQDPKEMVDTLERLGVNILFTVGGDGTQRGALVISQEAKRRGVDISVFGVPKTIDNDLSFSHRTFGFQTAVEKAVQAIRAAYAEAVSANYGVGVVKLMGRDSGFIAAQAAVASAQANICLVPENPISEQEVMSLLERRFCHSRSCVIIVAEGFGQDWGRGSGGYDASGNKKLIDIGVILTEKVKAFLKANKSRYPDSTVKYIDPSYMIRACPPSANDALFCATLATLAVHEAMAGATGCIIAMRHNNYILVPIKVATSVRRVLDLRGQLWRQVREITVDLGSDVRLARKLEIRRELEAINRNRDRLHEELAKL
Chain of Luciferin 4-monooxygenase (Photinus pyralis) (P08659 whole entry, looked up): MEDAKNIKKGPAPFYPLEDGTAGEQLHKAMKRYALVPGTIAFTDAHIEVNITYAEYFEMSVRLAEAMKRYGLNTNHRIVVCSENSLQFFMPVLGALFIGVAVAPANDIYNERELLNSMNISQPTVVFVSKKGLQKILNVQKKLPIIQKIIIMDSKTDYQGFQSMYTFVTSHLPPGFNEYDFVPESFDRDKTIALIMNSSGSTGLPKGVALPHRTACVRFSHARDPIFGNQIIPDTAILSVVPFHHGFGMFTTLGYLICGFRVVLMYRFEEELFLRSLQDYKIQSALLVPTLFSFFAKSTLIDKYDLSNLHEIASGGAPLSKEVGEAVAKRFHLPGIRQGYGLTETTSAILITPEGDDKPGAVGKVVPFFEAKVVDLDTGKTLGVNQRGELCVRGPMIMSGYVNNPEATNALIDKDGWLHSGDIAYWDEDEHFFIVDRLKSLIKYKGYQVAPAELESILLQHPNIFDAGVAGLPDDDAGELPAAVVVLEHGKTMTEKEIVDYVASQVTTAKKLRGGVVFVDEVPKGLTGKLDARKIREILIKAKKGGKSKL
Chain of Furin (Homo sapiens) (P09958 whole entry, looked up): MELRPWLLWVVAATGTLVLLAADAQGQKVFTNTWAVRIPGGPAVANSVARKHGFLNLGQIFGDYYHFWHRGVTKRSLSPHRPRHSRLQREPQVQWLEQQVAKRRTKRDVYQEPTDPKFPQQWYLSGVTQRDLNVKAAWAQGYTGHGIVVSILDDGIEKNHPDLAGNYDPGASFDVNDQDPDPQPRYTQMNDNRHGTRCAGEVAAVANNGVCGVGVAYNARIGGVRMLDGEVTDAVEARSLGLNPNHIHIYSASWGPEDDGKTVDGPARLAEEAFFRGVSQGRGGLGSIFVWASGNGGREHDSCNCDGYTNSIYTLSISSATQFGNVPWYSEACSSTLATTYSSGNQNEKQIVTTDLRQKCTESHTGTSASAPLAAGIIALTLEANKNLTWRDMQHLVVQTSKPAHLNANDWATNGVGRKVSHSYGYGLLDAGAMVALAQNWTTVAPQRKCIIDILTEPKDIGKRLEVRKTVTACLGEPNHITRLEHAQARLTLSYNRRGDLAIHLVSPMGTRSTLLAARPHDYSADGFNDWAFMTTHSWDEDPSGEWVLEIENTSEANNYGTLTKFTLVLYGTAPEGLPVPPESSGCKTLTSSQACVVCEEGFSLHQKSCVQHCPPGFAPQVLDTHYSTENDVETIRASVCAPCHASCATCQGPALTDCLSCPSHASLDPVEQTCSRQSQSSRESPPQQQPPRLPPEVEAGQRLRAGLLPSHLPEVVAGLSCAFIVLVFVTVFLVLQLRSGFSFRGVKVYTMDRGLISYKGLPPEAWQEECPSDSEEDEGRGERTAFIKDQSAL

## CC(C)C[C@@H](NC(=O)[C@H](Cc1ccccc1)NC(=O)c1cnccn1)B(O)O
[1]
  outcome: inactive
[2]
  Potency: inactive
[3]
  Potency: inactive
[4]
  Potency: 3.6 nM (active)
[5]
  Potency: 12.6 nM (active)
Furin (Homo sapiens)
  Potency: inactive
[6]
  Potency: inactive
[7]
  Potency: inactive
[8]
  Potency: 42.6 nM (active)
[9]
  Potency: 26.9 nM (active)
[10]; parasite line A
  Potency: 89.1 nM (active)
[10]; parasite line B
  Potency: 63.1 nM (active)
3D7
  Potency: 126 nM (active)
7G8
  Potency: 31.6 nM (active)
AA1029
  Potency: 70.8 nM (active)
AS120
  Potency: 100 nM (active)
ATS189
  Potency: 112 nM (active)
ATS95
  Potency: 56.2 nM (active)
C2A
  Potency: 126 nM (active)
CP185
  Potency: 112 nM (active)
CP191
  Potency: 89.1 nM (active)
CP192
  Potency: 151 nM (active)
CP194
  Potency: 426 nM (active)
CP201
  Potency: 601 nM (active)
CP203
  Potency: 169 nM (active)
CP211
  Potency: 757 nM (active)
CP215
  Potency: 536 nM (active)
CP217
  Potency: 126 nM (active)
CP237
  Potency: 79.4 nM (active)
CP238
  Potency: 112 nM (active)
CP247
  Potency: 126 nM (active)
CP250
  Potency: 100 nM (active)
CP252
  Potency: 89.1 nM (active)
CP256
  Potency: 126 nM (active)
